Compounds without any hit were thinned out: in the full panel of roughly 83,000, 20% have a hit.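 Growth was measured after 48 h exposure to one concentration of compound in 96-well plates. Values under 10 count as active.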 Unmarked numbers belong to inactive results. The source made the active and inactive calls.
Tests used:
Assay in all cases: NCI-60 one-dose screen, 48 h (100 = growth as untreated, 0 = no growth, -100 = all killed)
Settings in all cases: 10 µM unless noted
[1] = test system: SK-MEL-2 melanoma
[2] = test system: EKVX NSCLC
[3] = test system: SN12C renal
[4] = test system: UO-31 renal
[5] = test system: TK-10 renal
[6] = test system: ACHN renal
[7] = test system: CAKI-1 renal
[8] = test system: A498 renal
[9] = test system: CCRF-CEM leukemia
[10] = test system: MOLT-4 leukemia
[11] = test system: SR leukemia
[12] = test system: RPMI-8226 leukemia
[13] = test system: OVCAR-8 ovarian
[14] = test system: OVCAR-5 ovarian
[15] = test system: OVCAR-4 ovarian
[16] = test system: SK-OV-3 ovarian
[17] = test system: IGROV1 ovarian
[18] = test system: OVCAR-3 ovarian
[19] = test system: HS 578T breast
[20] = test system: NCI/ADR-RES ovarian

O=C1c2ccccc2C(=O)c2cc(Cn3c[n+](Cc4ccc5ccccc5c4)c4ccccc43)ccc21
growth [1]: 51.2% | growth [2]: 73.9% | growth [3]: 47.8% | growth [4]: 72.8% | growth [5]: 67.8% | growth [6]: 92.4% | growth [7]: 40.5% | growth [8]: 77.8% | growth [9]: 22.1% | growth [10]: 28.1% | growth [11]: 38.1% | growth [12]: 2.45% (active) | growth [13]: 41.4% | growth [14]: 59.3% | growth [15]: 47.2% | growth [16]: 83.2% | growth [17]: 3.66% (active) | growth [18]: 34.9% | growth [19]: 62.2% | growth [20]: 91.1%

Cc1ccc2nc(/C=C/c3ccc(N(C)C)cc3)cc(C)c2c1
growth [1]: 34.8% | growth [2]: 52.4% | growth [3]: 35.6% | growth [4]: 33.5% | growth [5]: 43.8% | growth [6]: 32.9% | growth [7]: 18.2% | growth [8]: 27.2% | growth [9]: 17.1% | growth [10]: 40% | growth [11]: 22.1% | growth [12]: 34.1% | growth [13]: 41.4% | growth [14]: 73.1% | growth [15]: 85.5% | growth [16]: 31.4% | growth [17]: 49% | growth [18]: -2.23% (active) | growth [19]: 34.9% | growth [20]: 25.2%

O=C(CSc1nc(-c2ccccc2)cn1-c1ccc(Cl)cc1)c1ccc([N+](=O)[O-])cc1
growth [1]: 86.9% | growth [2]: 92.7% | growth [3]: 86.5% | growth [4]: 59.7% | growth [5]: 96.4% | growth [6]: 95.1% | growth [7]: 89% | growth [8]: 74.6% | growth [9]: 83.2% | growth [10]: 68.4% | growth [11]: 72.2% | growth [12]: 80.4% | growth [13]: 94.1% | growth [14]: 95.4% | growth [15]: 92.8% | growth [16]: 96.6% | growth [17]: 96.5% | growth [18]: 78.8% | growth [19]: 62.8% | growth [20]: 91.2%

CCCNNC(=O)c1ccc(CNC(=O)/C=C/c2ccccc2)cc1
growth [1]: 45% [2.5 µM] | growth [2]: 55.2% [2.5 µM] | growth [3]: 52.8% [2.5 µM] | growth [4]: 22.4% [2.5 µM] | growth [5]: -0.401% [2.5 µM] (active) | growth [6]: 10.1% [2.5 µM] | growth [7]: 23.1% [2.5 µM] | growth [8]: -18.4% [2.5 µM] (active) | growth [9]: 27.3% [2.5 µM] | growth [10]: 15.3% [2.5 µM] | growth [11]: 30.8% [2.5 µM] | growth [12]: 18.9% [2.5 µM] | growth [13]: 20.7% [2.5 µM] | growth [14]: 18.1% [2.5 µM] | growth [15]: 63.2% [2.5 µM] | growth [16]: 8.72% [2.5 µM] (active) | growth [17]: 30.5% [2.5 µM] | growth [18]: 47.6% [2.5 µM] | growth [19]: 47.3% [2.5 µM] | growth [20]: 21% [2.5 µM]

CC(C)=CC(=O)C1C(=O)c2ccccc2C1=O
growth [1]: 102% | growth [2]: 99.4% | growth [3]: 95.1% | growth [4]: 92.3% | growth [5]: 108% | growth [6]: 97.1% | growth [7]: 81% | growth [8]: 87.6% | growth [9]: 98.1% | growth [10]: 103% | growth [11]: 91.3% | growth [12]: 103% | growth [13]: 97.8% | growth [14]: 97.3% | growth [15]: 102% | growth [16]: 90.4% | growth [17]: 70.5% | growth [18]: 95.7% | growth [19]: 102% | growth [20]: 108%

CCOC(=O)/C(=C\c1ccccc1Cl)P(=O)(OCC)OCC
growth [1]: 68.1% | growth [2]: 73.1% | growth [3]: 68% | growth [4]: 53.9% | growth [5]: 75.5% | growth [6]: 52.8% | growth [7]: 75% | growth [8]: 103% | growth [9]: 19.5% | growth [10]: 25.1% | growth [11]: -0.778% (active) | growth [12]: 7.93% (active) | growth [13]: 59.1% | growth [14]: 82.4% | growth [15]: 75.1% | growth [16]: 95.7% | growth [17]: 65.7% | growth [18]: 56.1% | growth [19]: 80.3% | growth [20]: 44%

CN(Cc1ccccc1)c1nc(Cl)c(C2CC(c3ccc(Cl)cc3)=NN2c2cc(Cl)cc(Cl)c2)s1 (stereo not given)
growth [1]: 104% | growth [2]: 94.4% | growth [3]: 106% | growth [4]: 96.9% | growth [5]: 117% | growth [6]: 102% | growth [7]: 84.4% | growth [8]: 111% | growth [9]: 95.1% | growth [10]: 110% | growth [11]: 109% | growth [12]: 81.4% | growth [13]: 106% | growth [14]: 113% | growth [15]: 97.6% | growth [16]: 92.9% | growth [17]: 102% | growth [18]: 109% | growth [19]: 116% | growth [20]: 102%

COc1cccc(-c2nn(-c3ccccc3)cc2-c2ccnc(-c3cccnc3)c2)c1
growth [1]: 87.4% | growth [2]: 93.3% | growth [3]: 101% | growth [4]: 62.1% | growth [5]: 104% | growth [6]: 92.6% | growth [7]: 102% | growth [8]: 98.6% | growth [9]: 99% | growth [10]: 88.1% | growth [11]: 74.9% | growth [12]: 67.7% | growth [13]: 105% | growth [14]: 95.9% | growth [15]: 82.7% | growth [16]: 104% | growth [17]: 94.8% | growth [18]: 96.8% | growth [19]: 120% | growth [20]: 90.6%

CC1=C2[C@@H](CC1)[C@]1(C)O[C@@](C(C)C)(C[C@H]1OC(=O)CO)[C@H]2OC(=O)CCCc1ccccc1
growth [1]: 66.8% | growth [2]: 94.1% | growth [3]: 54.9% | growth [4]: 39.6% | growth [5]: 88.4% | growth [6]: 56.7% | growth [7]: 59.8% | growth [8]: 59.3% | growth [9]: 31.8% | growth [10]: 23.5% | growth [11]: 76.1% | growth [12]: 22.7% | growth [13]: 35.4% | growth [14]: 100% | growth [15]: 80% | growth [16]: 105% | growth [17]: 62.8% | growth [18]: 61.3% | growth [19]: -4.02% (active) | growth [20]: 44.8%

COC(=O)CNC(=O)c1ccc(NC(=O)c2[nH]c(C)c(Cl)c2Cl)c(O[C@H]2CCNC2)c1
growth [1]: 108% | growth [2]: 102% | growth [3]: 97.5% | growth [4]: 84.8% | growth [5]: 104% | growth [6]: 106% | growth [7]: 94.9% | growth [8]: 89.9% | growth [9]: 91.9% | growth [10]: 93.5% | growth [11]: 83.7% | growth [12]: 96.7% | growth [13]: 101% | growth [14]: 112% | growth [15]: 110% | growth [16]: 96.6% | growth [17]: 111% | growth [18]: 114% | growth [19]: 92.8% | growth [20]: 112%

Nc1nc(N)c2c(n1)NC(c1ccc3c(c1)OCO3)CC(c1cccc(Nc3ccncc3)c1)=N2 (stereo not given)
growth [1]: 86% | growth [2]: 89.1% | growth [3]: 94.6% | growth [4]: 96.1% | growth [5]: 99.6% | growth [6]: 110% | growth [7]: 78.8% | growth [8]: 93% | growth [9]: 70% | growth [10]: 71.2% | growth [11]: 53.1% | growth [12]: 80.5% | growth [13]: 83.8% | growth [14]: 114% | growth [15]: 98.7% | growth [16]: 90.9% | growth [17]: 79.7% | growth [18]: 90.9% | growth [19]: 81.4% | growth [20]: 107%

O=C(Nc1ccc2c(c1)-c1ccccc1C2)C1CC(=O)N(c2ccc3c(c2)OCO3)C1 (stereo not given)
growth [1]: 89.2% [50 µM] | growth [2]: 78.1% [50 µM] | growth [3]: 73% [50 µM] | growth [4]: 97.7% [50 µM] | growth [5]: 60.6% [50 µM] | growth [6]: 64.5% [50 µM] | growth [7]: 61% [50 µM] | growth [8]: 26.1% [50 µM] | growth [9]: 100% [50 µM] | growth [10]: 99.7% [50 µM] | growth [11]: 77.2% [50 µM] | growth [12]: 81.8% [50 µM] | growth [13]: 28.5% [50 µM] | growth [14]: 83.5% [50 µM] | growth [15]: 2.45% [50 µM] (active) | growth [16]: 76.1% [50 µM] | growth [17]: 80.5% [50 µM] | growth [18]: 31.3% [50 µM] | growth [19]: 31.7% [50 µM] | growth [20]: 58.9% [50 µM]

CCOC(=O)CC1C(CNC(=O)NC)OC(n2cnc3c(NC(=O)Nc4ccccc4)ncnc32)C1O[Si](C)(C)C(C)(C)C (stereo not given)
growth [1]: 54.3% | growth [2]: 63.7% | growth [3]: 60.7% | growth [4]: 57% | growth [5]: 43.5% | growth [6]: 68.7% | growth [7]: 81.6% | growth [8]: 71.3% | growth [9]: 49.9% | growth [10]: 50.1% | growth [11]: 28.2% | growth [12]: 11.2% | growth [13]: 65.4% | growth [14]: 99.6% | growth [15]: 61.2% | growth [16]: 93.6% | growth [17]: 51.1% | growth [18]: 79.6% | growth [19]: 43.9% | growth [20]: 85.6%

C#CCOC(=O)C(N)CSSCC(N)C(=O)O (stereo not given)
growth [1]: 89.2% | growth [2]: 102% | growth [3]: 105% | growth [4]: 83.5% | growth [5]: 100% | growth [6]: 91.7% | growth [7]: 90.7% | growth [8]: 116% | growth [9]: 99.4% | growth [10]: 102% | growth [11]: 96.1% | growth [12]: 103% | growth [13]: 111% | growth [14]: 84.4% | growth [15]: 95.9% | growth [16]: 109% | growth [17]: 99.5% | growth [18]: 112% | growth [19]: 107% | growth [20]: 101%

O=C(Nc1cccc2c1C(=O)c1cccc(NC(=O)c3ccc(C(=O)Nc4cccc5c4C(=O)c4cccc(NC(=O)c6ccccc6)c4C5=O)cc3)c1C2=O)c1ccccc1
growth [1]: 73.1% | growth [2]: 86.5% | growth [3]: 96.6% | growth [4]: 72.9% | growth [5]: 121% | growth [6]: 99.9% | growth [7]: 108% | growth [8]: 117% | growth [9]: 115% | growth [10]: 75.2% | growth [11]: 9.04% (active) | growth [12]: 105% | growth [13]: 98.1% | growth [14]: 91.1% | growth [15]: 98.9% | growth [16]: 99.4% | growth [17]: 41.1% | growth [18]: 106% | growth [19]: 99.5% | growth [20]: 101%
